# Assay outcomes: PubChem, National Center for Advancing Translational Sciences (NCATS)
# This is a sample that favours compounds with a hit; in the whole collection about 9.3% have one here.
# FLuc counter: qHTS profiling assay for firefly luciferase inhibitor/activator using purifed enzyme and Km concentrations of substrates (counterscreen for miR-21 project) | Luciferin 4-monooxygenase (Photinus pyralis), P08659 | purified FLuc, Km substrates, luminescence inhibition | Potency, µM (titrated, usually from 57.5 µM), inactives show top-dose activity change, negative = inhibition, most hits filed as inhibitors | 6.9% of 360,000 active;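 further: plate controls were vehicle for no effect and reference inhibitor for full effect; nearly all actives have a fitted effect of over 55% in size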
# Target sequence (P08659 whole entry, looked up): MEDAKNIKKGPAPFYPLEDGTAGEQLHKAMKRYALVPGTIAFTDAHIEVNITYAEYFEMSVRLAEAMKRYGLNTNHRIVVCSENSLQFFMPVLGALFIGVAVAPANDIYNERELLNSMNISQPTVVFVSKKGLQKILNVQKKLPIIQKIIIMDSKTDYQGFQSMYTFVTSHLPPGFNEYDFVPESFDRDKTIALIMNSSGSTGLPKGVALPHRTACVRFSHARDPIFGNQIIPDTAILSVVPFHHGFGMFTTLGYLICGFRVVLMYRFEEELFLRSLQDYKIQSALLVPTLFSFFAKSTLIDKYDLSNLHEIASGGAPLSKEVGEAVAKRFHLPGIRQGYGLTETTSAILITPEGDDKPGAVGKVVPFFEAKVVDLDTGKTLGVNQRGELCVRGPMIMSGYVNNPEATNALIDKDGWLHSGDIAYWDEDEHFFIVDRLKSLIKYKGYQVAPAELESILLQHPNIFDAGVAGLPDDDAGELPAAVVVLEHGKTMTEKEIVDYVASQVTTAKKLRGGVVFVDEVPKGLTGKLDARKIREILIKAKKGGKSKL
#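 Purified P. pyralis luciferase, 10 nM final, with Km-level 10 uM D-luciferin and 10 uM ATP in 50 mM Tris acetate pH 7.5, 10 mM Mg acetate, 0.01% Tween-20, 0.05% BSA; 6-point qHTS titration about 60 µM downward; luminescence read.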
# NPC1 prom act: qHTS Assay for NPC1 Promoter Activators. Huh7 NPC1 promoter luciferase reporter, 24 h. Potency, µM (series often up to 9.22 µM), inactives show at the highest dose activation, most hits filed as activators. 2.4% of 320,000 active. AID 485313, 2010; further: % of control where 0% means no effect; nearly all actives have a fitted effect of over 60% in size
#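 Huh7 reporter cells (NPC1 promoter driving luciferase) are dosed with compound for 24 h at 37 °C, 5% CO2; luciferase detection reagent is then added and luminescence measured after 10 min at ambient temperature.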
# ELG1 DNA repair: qHTS screen for small molecules that inhibit ELG1-dependent DNA repair in human embryonic kidney (HEK293T) cells expressing luciferase-tagged ELG1; HEK293T ELG1-luciferase reporter, luminescence, 16 h; DNA damage induced by 5-fluorouridine; Potency, µM (doses to about 46.1 µM), without a hit: at the highest dose activity change, negative = inhibition, usual class: inhibitors; 2.3% of 330,000 active; AID 504467, 2011; further: on the % scale 0 is the no-effect control and ±100 the full control effect; nearly all actives have a fitted effect of over 55% in size
#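 HEK293T cells expressing luciferase-tagged ELG1 (2,000/well) received 5-Fluorouridine plus compound or DMSO for 16 hr at 37 °C. Luciferase was read by ONE-Glo luminescence after 30 min at room temperature.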
# SMN2 splice enh: qHTS Assay for Enhancers of SMN2 Splice Variant Expression; AID 1458, 2008; HEK293 SMN2-luciferase splicing reporter, luminescence, 30-36 h; Potency, µM (highest dose often 46.1 µM), inactives show at the top dose activity change, positive = activation, usual class: activators; 2.8% of 210,000 active; further: % of control where 0% means no effect; nearly all actives have a fitted effect of over 55% in size
#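 HEK293 cells carry an SMN2 minigene-luciferase reporter in which exon 7 inclusion puts luciferase in frame. Cells were seeded at 2000 cells/well, attached for 10-12 hours, then exposed to compounds for 30-36 hours at 37C before ONE-Glo luminescence.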
# Rab9 promoter act: qHTS Assay for Rab9 Promoter Activators; Potency, µM (doses to about 9.22 µM), for inactives: top-dose activation, negative = inhibition, hits mostly activators; AID 485297, 2010; Huh7 Rab9 promoter-luciferase reporter, luminescence, 24 h; 2.8% of 320,000 active; further: % of control where 0% means no effect; nearly all actives have a fitted effect of over 60% in size
#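 Cells were plated at 1500 per well in reduced-serum medium with 10% FBS and left 2 h. Compound in DMSO was then added for 24 h at 37 °C. Reporter signal was read by luminescence after 10 min with luciferase detection reagent.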
# ELG1 genotoxic: qHTS screen for small molecules that induce genotoxicity in human embryonic kidney (HEK293T) cells expressing luciferase-tagged ELG1. HEK293T ELG1-luciferase reporter, luminescence, 16 h. Potency, µM (series often up to 46 µM), without a hit: top-dose activity change, positive = activation, hits mostly activators. 1.3% of 330,000 active; further: % of control where 0% means no effect; nearly all actives have a fitted effect of over 60% in size
#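 HEK293T cells expressing luciferase-tagged ELG1 were treated with compound or DMSO for 16 hr at 37°C. Luciferase activity was then read after 30 min with ONE-Glo at room temperature; rising signal flags genetic stress.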
# * hit, by the source's call; ? = inconclusive; / = no result given; [ ] = another dose, or the depositor's remark. The call rests on the fitted dose curve; in most records, active means well fitted curve in the direction sought with a large enough effect; inconclusive means small, poorly fitted or top-dose-only effect, or another doubt; inactive means no such curve, though single readings can be large; an effect the other way counts as inactive or inconclusive. Potency means the concentration at half of the fitted maximal effect.
SMILES,FLuc counter,NPC1 prom act,ELG1 DNA repair,SMN2 splice enh,Rab9 promoter act,ELG1 genotoxic
Cc1ccc(C)c(N2C(=O)CC(Cc3ccccc3)C2=O)c1 (centres undefined),-3%,1%,-5%,/,0%,0%
CCOc1ccc(C(=O)Nc2ccc3c(c2)OCCO3)cc1[N+](=O)[O-],?,0%,6%,-28%,21%,-13%
Cc1cc(NCCN2CCOCC2)n2ncc(-c3ccccc3)c2n1,7.6µM*,0.71µM*,?,14µM*,1.6µM*,8.2µM*
COc1cc(/C=N/N=C(\N)c2nonc2N)cc(OC)c1O,9.5µM*,-1%,?,/,1%,?
C/C(=N\O)c1ccc(N2C(=O)C3CC=C(Cl)CC3C2=O)cc1 (centres undefined),11µM*,?,?,?,?,?
CCCn1cnc2cc(NCc3cccc(OC)c3)ccc21,17µM*,?,?,13µM*,?,16%
O=C(Nc1ccccc1C(=O)Nc1ccc(F)cc1)c1ccco1,?,-3%,-2%,/,-5%,-1%
COc1ccc(NC2=Nc3ccccc3CC2)cc1,11µM*,2.8µM*,?,13µM*,1.6µM*,4.5µM*
c1ccc(-c2ccc(-c3ccccn3)nn2)nc1,1.3µM*,0.32µM*,?,7.1µM*,0.32µM*,10%
CCOc1ccc(C(=O)Nc2nc(C)c(C(=O)OC)s2)cc1,0.76µM*,?,?,/,?,21µM*
O=C(c1ccc(Cl)c(Cl)c1)c1cnc(Nc2ccccc2)s1,6%,1%,?,-4%,6%,2%
CCOC(=O)c1ccc(NC(=O)N2CCCCCC2)cc1,8.5µM*,1.1µM*,?,/,1.8µM*,5.8µM*
COc1ccc(C(=O)NCCc2c[nH]c3ccccc23)cc1,9.5µM*,2.8µM*,?,/,1.6µM*,9.2µM*
O=C(NC(=S)Nc1ccc(N2CCN(C(=O)c3ccccc3)CC2)cc1)c1cccs1,1%,-13%,13µM*,-51%,-14%,-19%
O=C(NC1CCCCCCC1)c1cccc(Cl)c1,15µM*,?,?,/,?,?
Cc1nc2c(-c3ccc(F)cc3)cnn2c(N)c1-c1ccc(F)cc1,0.85µM*,0.45µM*,?,/,0.56µM*,1.2µM*
COc1cc(NC(=O)Cn2c(=O)n(CC(=O)NCCc3ccc(OC)c(OC)c3)c(=O)c3sccc32)cc(OC)c1,6%,/,/,-6%,/,/
Clc1ccccc1N=C1NN=C(c2cccs2)CS1,12µM*,3.2µM*,?,8.9µM*,2µM*,?
Cc1cccc(N=Nc2c(C)[nH]n(C(N)=S)c2=O)c1C,12µM*,?,?,?,4µM*,?
O=C(CCn1c(=S)oc2ccccc21)NCCC1=CCCCC1,0%,-2%,?,/,-1%,2%
CC(C)c1ccc(CNc2ccc([N+](=O)[O-])cn2)cc1,9.5µM*,?,?,16µM*,?,?
C[C@@H]1[C@H]2CCCC[C@H]2CN(C(=O)OC(C)(C)C)[C@@H]1c1cn(Cc2ccccc2)c2ccc(F)cc12,/,/,5%,/,/,0%
O=C(CN(CC1CCCO1)C(=O)CNS(=O)(=O)c1ccc(F)cc1)NC1CCCCC1 (centres undefined),3%,1%,-2%,/,4%,1%
N/C(=N\OC(=O)CCCc1ccccc1)c1cccc([N+](=O)[O-])c1,?,-1%,-7%,13%,0%,0%
CCc1ccc(-n2cc(-c3ccc(F)cc3)[n+]3c2SCCC3)cc1,2%,-32%,4.6µM*,-45%,-30%,-16%
SMILES,FLuc counter,NPC1 prom act,ELG1 DNA repair,SMN2 splice enh,Rab9 promoter act,ELG1 genotoxic
CCCCNC(=O)C(CC)Sc1nnc(-c2ccc(OC)c(OC)c2)c(-c2ccc(OC)c(OC)c2)n1 (centres undefined),-1%,/,/,/,/,/
COC(=O)C1(CCSC)NC(c2ccc(O)cc2)C2C(=O)N(c3ccc(F)cc3)C(=O)C21 (centres undefined),-11%,-3%,-3%,/,2%,-2%
O=C(Nc1ccccc1)c1cccc(N2CCCS2(=O)=O)c1,-16%,/,/,/,/,/
O=Cc1ccccc1-c1cn(CN2C(=O)c3ccccc3C2=O)nn1,0%,-2%,-7%,/,-2%,4%
COc1ccc(NC(=O)N/C=C/c2ccc(Cl)cc2)cc1,-3%,-1%,-14%,4%,0%,1%
C/C(=N\NC(=S)Nc1ccccc1C)c1ccc(O)cc1,21µM*,1%,1%,-10%,9%,3%
CCN(C(C)=O)c1nnc(CSc2nc3ccccc3s2)s1,?,?,?,-20%,?,8.2µM*
COC(=O)C1=C(C)Nc2nc(SCc3ccccc3)[nH]c(=O)c2C1c1cccs1 (centres undefined),2%,-4%,-10%,-3%,-15%,4%
Cn1nnc(NC(=O)c2ccc(C(C)(C)C)cc2)n1,3.4µM*,3.2µM*,?,22µM*,1.6µM*,?
NNC(=O)c1oc2nc(-c3ccccc3)cc(-c3ccccc3)c2c1N,0%,2%,16µM*,/,-9%,-2%
CC(C)CN(CC(C)C)c1ccc(/C=N/n2cnnc2)cc1[N+](=O)[O-],-2%,-3%,-12%,-7%,2%,-3%
O=S1(=O)N[C@H](c2ccccc2)C[C@H](c2ccc(C(F)(F)F)cc2)O1,3%,-10%,1%,/,4%,-5%
CC1CCC(C(C)C)C(OC(=O)Cn2nnc3c(cnn3-c3ccccc3)c2=O)C1 (centres undefined),-2%,-3%,16µM*,/,0%,-8%
CC1CCN(c2nn3c(=O)c(C(=O)NCCCOC(C)C)cnc3s2)CC1,0%,/,/,/,/,/
Cc1ccc(CN(C)C(=O)c2cccc(S(=O)(=O)N3CCCC3)c2)o1,/,/,10%,/,/,3%
c1ccc(-c2ccccn2)nc1,3%,-3%[46.1 µM],-1%,-9%,-4%[46.1 µM],-1%
CSc1ncccc1C(=O)OCC(=O)NC12CC3CC(CC(C3)C1)C2,/,/,-2%,/,/,-3%
O=C(Nc1ccc(-c2nc3ncccc3o2)cc1)c1ccc(Br)o1,-8%,8%,20%,19%,27%,4%
Cc1cc(NC(=O)CCC(=O)N(c2ccccc2)C(C(=O)NC2CCCC2)c2ccccc2C)no1 (centres undefined),3%,?,-11%,/,1%,-2%
COc1ccc(C2C(C(=O)Nc3ccc(C)cc3C)=C(C)Nc3nc4ccccc4n32)c(OC)c1 (centres undefined),3%,/,/,-21%,/,/
